Where “and” joins values, the source holds several entries; their conditions need not be identical. Identical values can stand only once. Inconclusive results are not listed. Calls of active or inactive are those of the source. Calls follow the shape of the dose curve; as a rule, active = well fitted cell-killing curve with a large enough effect in the repeat runs; inconclusive = weak or mixed curves, or effect the other way; inactive = no such curve, though single readings can be large or run the other way.
Test: qHTS assay to identify small molecule agonists of the estrogen receptor alpha (ER-alpha) signaling pathway in the presence of an antagonist - cell viability counter screen (AID 1259386);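 also: cells exposed to compounds for 22 h at 37 °C before the viability read; nearly all actives have a fitted effect of over 30% in size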
Details: VM7Luc4E2 viability, CellTiter-Fluor fluorescence, 22 h; series mostly up to 92.4 µM; activity change, negative = cytotoxicity: at the top concentration
From the text: National Center for Advancing Translational Sciences [NCATS]
NIH Chemical Genomics Center [NCGC]
U.S. Environmental Protection Agency [EPA]
National Institutes of Environmental Health Sciences [NIEHS]
National Toxicology Program [NTP]
U.S. Food and Drug Administration [FDA]
Estrogen receptor (ER), a member of nuclear hormone receptor plays an important role in development, metabolic homeostasis and reproduction. Two subtypes of ER, ER-alpha and ER-beta, have similar expression patterns with some uniqueness in both types. Endocrine disrupting chemicals (EDCs) and their interactions with steroid hormone receptors like ER causes disruption of normal endocrine function. Therefore, it is important to understand the effect of environmental chemicals in ER signaling pathway. For identifying ER agonists, VM7Luc4E2 cell line has been used in the current assay.
VM7Luc4E2 cell line (provided by Denison MS, University of California) endogenously expresses full-length ER-alpha and is stably transfected with a plasmid containing four estrogen responsive elements (ERE) upstream of a luciferase reporter gene. This current screening for measuring luciferase reporter gene activity using VM7Luc4E2 cells against Tox21 10K library collection is a confirmation study on agonist mode screening in presence of ER-antagonist (ICI-182,780) at 10.0nM final concentration. The cytotoxicity of the compounds was tested in parallel by measuring the cell viability using CellTiter-Fluor assay system (Promega, Madison, WI) in the same wells.
Tox21 Assay Protocol Summary:
VM7Luc4E2 cells were cultured in phenol red free assay medium containing 10% charcoal stripped FBS for 5 days prior to the assay. The cells were dispensed at 4,000 cells in 4uL of assay medium per well into white wall/solid-bottom 1536-well plates (Corning Life Sciences, Corning, NY) using a Multidrop Combi (Thermo Fisher Scientific Inc., Waltham, MA) dispenser. After the assay plates were incubated at 37C and 5% CO2 for 24hr, 1uL of 10.0nM (final concentration) ICI-182,780 or assay buffer was added using two separate tips of Flying Reagent Dispenser (FRD, Aurora Discovery, San Diego, CA). Then 23nL of compounds dissolved in DMSO at 15 concentrations and positive controls or DMSO only was transferred to the assay plates by a Pintool station (Wako, San Diego, CA). The assay plates were incubated at 37C and 5% CO2 for 22hr. After 21hr incubation at 37C, 1uL/well CellTiter-Fluor reagent (Promega Corporation, Madison, WI) was added to each well using FRD and after 1hr incubation at 37C and 5% CO2, the fluorescence signal was measured on ViewLux plate reader (PerkinElmer, Shelton, CT).
% is scaled to controls: 0 for no effect and ±100 for the full control effect; potency is read from the fitted curve at half-maximal effect.

Row | SMILES | Potency | activity change, negative = cytotoxicity
1 | Cc1ccc(-c2cc(C(F)(F)F)nn2-c2ccc(S(N)(=O)=O)cc2)cc1 | inactive | –
2 | Clc1ccc2c(c1)C(N1CCNCC1)=Nc1ccccc1O2 | – | -2.78% [at 42.5 µM] (inactive)
3 | CC(=O)O[C@]1(C(C)=O)CC[C@H]2[C@@H]3C[C@H](C)C4=CC(=O)CC[C@]4(C)[C@H]3CC[C@@]21C | inactive | –
4 | CCOc1ccc2c(c1)C(C)=CC(C)(C)N2 | inactive | –
5 | NC(=Nc1ccccc1)Nc1ccccc1 | – | -9.15% [at 42.5 µM] (inactive)
6 | NC12CC3CC(CC(C3)C1)C2 | – | 4.74% [at 42.5 µM] (inactive)
7 | CN(C)c1ccc2nc3ccc(=[N+](C)C)cc-3sc2c1 | 33 µM (active) and 27.3 µM (active) and 15 µM (active) | –
8 | O=S(=O)(O)c1ccc2nc(-c3ccccc3)[nH]c2c1 | inactive | –
9 | COc1cc(C(=S)N2CCOCC2)ccc1O | – | 0.15% [at 42.5 µM] (inactive)
10 | CCCCC/C=C/CC1CC(=O)OC1=O (stereo not given) | – | 4.36% (inactive)
11 | CCC[C@H](N[C@@H](C)C(=O)N1[C@H](C(=O)O)C[C@@H]2CCCC[C@@H]21)C(=O)OCC | inactive | –
12 | O=C(O)c1cccc(C(=O)O)c1 | inactive | –
13 | COC(=O)[C@H]1[C@H]2C[C@@H]3c4[nH]c5cc(OC)ccc5c4CCN3C[C@H]2C[C@@H](OC(=O)c2cc(OC)c(OC)c(OC)c2)[C@@H]1OC | inactive | –
14 | Cc1scc2c1N(C(=O)CN1CCN(C)CC1)c1ccccc1NC2=O | – | -6.34% [at 42.5 µM] (inactive)
15 | CC(C)(C)NC(=O)[C@@H]1CN(Cc2cccnc2)CCN1C[C@@H](O)C[C@@H](Cc1ccccc1)C(=O)N[C@H]1c2ccccc2C[C@H]1O | – | -9.01% [at 42.5 µM] (inactive)
16 | CCOC(=O)C(C)C(C)=O (stereo not given) | – | -1.48% (inactive)
17 | CCCNC(C)C(=O)Nc1ccccc1C (stereo not given) | – | 1.24% [at 42.5 µM] (inactive)
18 | CCCCCCCCCCCCCC[P+](CCCC)(CCCC)CCCC | 12.1 µM (active) and 17.2 µM (active) | –
19 | CC[C@@H](N)CO | – | 1.09% (inactive)
20 | OCC(CO)N[C@H]1C[C@](O)(CO)[C@@H](O)[C@H](O)[C@H]1O | – | 0.152% [at 42.5 µM] (inactive)

Row | SMILES | Potency | activity change, negative = cytotoxicity
21 | CC1COc2c(N3CCN(C)CC3)c(F)cc3c(=O)c(C(=O)O)cn1c23 (stereo not given) | – | 0.566% [at 42.5 µM] (inactive)
22 | Nc1ccc2cc3ccccc3cc2c1 | – | -3.28% (inactive)
23 | CC(C)(C)c1cc(C(C)(C)C)c(O)c(C(C)(C)C)c1 | inactive | –
24 | O=C(O)c1cn(-c2ccc(F)cc2)c2cc(N3CCNCC3)c(F)cc2c1=O | inactive | –
25 | CC(C)(c1ccccc1)c1ccc(Nc2ccc(C(C)(C)c3ccccc3)cc2)cc1 | inactive | –
26 | C1COC(NC(C2CC2)C2CC2)=N1 | – | 0.443% [at 42.5 µM] (inactive)
27 | CCC(C)(C)C(=O)O[C@H]1C[C@@H](C)C=C2C=C[C@H](C)[C@H](CC[C@@H]3C[C@@H](O)CC(=O)O3)[C@H]21 | inactive | –
28 | CCC(=O)/C=C/C1C(C)=CCCC1(C)C (stereo not given) | inactive | –
29 | NC(N)=Nc1nc(CSCC/C(N)=N/S(N)(=O)=O)cs1 | – | -6.39% [at 42.5 µM] (inactive)
30 | COc1ccc(CCN(C)CCCC(C#N)(c2ccc(OC)c(OC)c2)C(C)C)cc1OC (stereo not given) | 30.6 µM (active) | –
31 | c1ccc2cc3c(ccc4ccccc43)cc2c1 | inactive | –
32 | CCCCCCCCCCCCCCCCCl | – | -1.56% [at 19 µM] (inactive)
33 | CCc1cc(C(C)(C)C)c(O)c(C(C)(C)C)c1 | inactive | –
34 | CN1C(=O)c2ccc([N+](=O)[O-])cc2C1=O | – | 2.28% (inactive)
35 | NCCCCCC(=O)O | – | 1.73% [at 42.5 µM] (inactive)
36 | c1ccc2c(c1)-c1cccc3c1c-2cc1ccccc13 | inactive | –
37 | CCn1c2ccccc2c2cc(N)ccc21 | – | -14.8% (inactive)
38 | N[C@@H]1CONC1=O | – | 3.03% [at 42.5 µM] (inactive)
39 | O=C(O)Cn1cnnn1 | – | 0.868% [at 42.5 µM] (inactive)
40 | CC(=O)Nc1ccc(C(=O)CCl)cc1 | inactive | –
